Measurements reported in PubChem BioAssay.
The source made the active and inactive calls.

Tests used:
Albumin (Bos taurus) = Albumin (Bos taurus) (UniProt P02769); assay: bovine serum albumin binders on microarray, profiling panel, artefact control for SMM control protein annotation, biochemical, small-molecule microarray, Alexa647 label, 635/667 nm fluorescence (AID 1118); conditions: BSA-A647 binding, fluorescence 635 nm, higher = more signal;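 note: score merges 667 nm emission intensity and signal-to-noise per printed compound spot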
Chain of Albumin (Bos taurus) (P02769 whole entry, looked up): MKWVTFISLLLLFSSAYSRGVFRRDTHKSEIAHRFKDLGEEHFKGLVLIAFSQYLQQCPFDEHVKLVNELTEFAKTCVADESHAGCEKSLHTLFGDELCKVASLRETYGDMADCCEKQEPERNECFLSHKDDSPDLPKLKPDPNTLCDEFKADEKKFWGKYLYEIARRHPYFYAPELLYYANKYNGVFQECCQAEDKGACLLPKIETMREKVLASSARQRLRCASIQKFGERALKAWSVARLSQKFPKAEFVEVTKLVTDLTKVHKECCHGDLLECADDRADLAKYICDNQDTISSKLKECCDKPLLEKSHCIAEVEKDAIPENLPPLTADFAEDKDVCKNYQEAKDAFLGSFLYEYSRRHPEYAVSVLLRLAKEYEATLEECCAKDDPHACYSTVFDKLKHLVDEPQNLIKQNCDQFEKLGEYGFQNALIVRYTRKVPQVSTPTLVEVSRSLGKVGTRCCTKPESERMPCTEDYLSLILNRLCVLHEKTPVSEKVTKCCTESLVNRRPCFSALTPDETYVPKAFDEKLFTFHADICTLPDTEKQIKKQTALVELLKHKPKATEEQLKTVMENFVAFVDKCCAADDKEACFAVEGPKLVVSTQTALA

[1] = small-molecule microarray binders of probe aXIP, primary screen, biochemical, NeuroSMM set, 635/667 nm fluorescence (AID 1119); conditions: higher = more signal, called active from +8 up or from −8 down;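 note: probe is the protein aXip251-270 applied at 1 µg/mL to compound-printed slides; binding of probe to printed compounds measured as 667 nm fluorescence plus signal to noise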
[2] = small-molecule binders of probe aNOTCH3, primary screen, biochemical, small-molecule microarray, 635/667 nm fluorescence (AID 1120); conditions: higher = more signal;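 note: probe is a biotin-tagged antibody raised against NOTCH3 rather than NOTCH3 protein; score merges spot fluorescence near 667 nm with spot signal to noise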
[3] = small-molecule binders of probe aNOTCH2, primary screen, biochemical, small-molecule microarray, 635/667 nm fluorescence (AID 1121); conditions: higher = more signal;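 note: score merges feature fluorescence read at 667 nm with its signal to noise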
[4] = target: Carbonic anhydrase 2 (Homo sapiens) (UniProt P00918); assay: CAII small-molecule binders, profiling panel, biochemical, small-molecule microarray, Alexa647-labelled CAII (AID 1122); conditions: CAII-A647 binding fluorescence, higher = more signal
[5] = COS7 lysate on small-molecule microarray, probe aHis, 635 nm (AID 1123); conditions: COS7 cell lysate, fluorescence, higher = more signal;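 note: z-score combines 667nm fluorescence intensity with signal-to-noise per printed compound spot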
[6] = compound binding in COS7 lysate, probe aLAP1, primary screen, cell lysate, small-molecule microarray (AID 1124); conditions: probe aLAP1, fluorescence, higher = more signal;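 note: lysate comes from COS7 cells expressing LAP1 and is applied at 0.3 µg/mL; score merges spot fluorescence near 667 nm with signal-to-noise over triplicate slides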
Sam68 (KHDRBS1) = assay: Sam68 small-molecule binders, primary screen, biochemical, small-molecule microarray, 635 nm fluorescence (AID 1125); conditions: small-molecule microarray binding, higher = more signal;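 note: score merges 667 nm channel intensity with signal to noise over triplicate slides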
[7] = system: Chordin-like protein 2 (CHRDL2); assay: CHRDL2 small-molecule binders, primary screen, biochemical, small-molecule microarray, 635 nm fluorescence (AID 1126); conditions: small-molecule microarray binding, fluorescence 635 nm; higher = more signal;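 note: printed compound slides probed with Chrdl2 protein at 4 µg/mL for 1 h at 4 C; score merges 667 nm emission intensity with signal to noise over three replicate slides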
[8] = target: Concanavalin-A (Canavalia ensiformis) (UniProt P02866); assay: ConA small-molecule binders, primary screen, artefact control for SMM control protein annotation, biochemical, small-molecule microarray, Alexa647 label, 635 nm (AID 1127); conditions: ConA-A647 binding fluorescence, higher = more signal;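 note: z combines 667 nm emission intensity with signal-to-noise across three replicate slides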
Chain of Concanavalin-A (Canavalia ensiformis) (P02866 whole entry, looked up): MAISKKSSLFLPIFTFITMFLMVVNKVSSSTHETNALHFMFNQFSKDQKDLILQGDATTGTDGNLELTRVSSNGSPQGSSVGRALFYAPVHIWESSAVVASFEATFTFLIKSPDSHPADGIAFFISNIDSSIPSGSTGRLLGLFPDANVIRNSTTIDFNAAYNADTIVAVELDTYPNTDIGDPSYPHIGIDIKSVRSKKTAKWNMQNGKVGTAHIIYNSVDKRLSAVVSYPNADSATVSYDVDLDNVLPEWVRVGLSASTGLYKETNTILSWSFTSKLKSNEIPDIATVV

[9] = anti-His antibody binders, primary screen, artefact control for SMM control protein annotation, biochemical, small-molecule microarray, 635 nm fluorescence (AID 1128); conditions: anti-His Alexa647 antibody binding, higher = more signal;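 note: score merges feature fluorescence with signal-to-noise for each printed compound spot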
[10] = system: Human papillomavirus type 1a E7 protein (residues 1-88); assay: HPV1a E7 small-molecule binders, primary screen, biochemical, small-molecule microarray, residues 1-88, 635 nm (AID 1129); conditions: small-molecule microarray binding, fluorescence 635 nm; higher = more signal
[11] = target: Focal adhesion kinase 1 (Homo sapiens) (UniProt Q05397); assay: small-molecule microarray binders of FAK, primary screen, biochemical, 635/667 nm fluorescence, BSA, DTT (AID 1130); conditions: PTK2 binding, 635 nm fluorescence, higher = more signal;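 note: composite of spot emission at 667 nm and signal to noise over triplicate slides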
Chain of Focal adhesion kinase 1 (Homo sapiens) (Q05397 whole entry, looked up): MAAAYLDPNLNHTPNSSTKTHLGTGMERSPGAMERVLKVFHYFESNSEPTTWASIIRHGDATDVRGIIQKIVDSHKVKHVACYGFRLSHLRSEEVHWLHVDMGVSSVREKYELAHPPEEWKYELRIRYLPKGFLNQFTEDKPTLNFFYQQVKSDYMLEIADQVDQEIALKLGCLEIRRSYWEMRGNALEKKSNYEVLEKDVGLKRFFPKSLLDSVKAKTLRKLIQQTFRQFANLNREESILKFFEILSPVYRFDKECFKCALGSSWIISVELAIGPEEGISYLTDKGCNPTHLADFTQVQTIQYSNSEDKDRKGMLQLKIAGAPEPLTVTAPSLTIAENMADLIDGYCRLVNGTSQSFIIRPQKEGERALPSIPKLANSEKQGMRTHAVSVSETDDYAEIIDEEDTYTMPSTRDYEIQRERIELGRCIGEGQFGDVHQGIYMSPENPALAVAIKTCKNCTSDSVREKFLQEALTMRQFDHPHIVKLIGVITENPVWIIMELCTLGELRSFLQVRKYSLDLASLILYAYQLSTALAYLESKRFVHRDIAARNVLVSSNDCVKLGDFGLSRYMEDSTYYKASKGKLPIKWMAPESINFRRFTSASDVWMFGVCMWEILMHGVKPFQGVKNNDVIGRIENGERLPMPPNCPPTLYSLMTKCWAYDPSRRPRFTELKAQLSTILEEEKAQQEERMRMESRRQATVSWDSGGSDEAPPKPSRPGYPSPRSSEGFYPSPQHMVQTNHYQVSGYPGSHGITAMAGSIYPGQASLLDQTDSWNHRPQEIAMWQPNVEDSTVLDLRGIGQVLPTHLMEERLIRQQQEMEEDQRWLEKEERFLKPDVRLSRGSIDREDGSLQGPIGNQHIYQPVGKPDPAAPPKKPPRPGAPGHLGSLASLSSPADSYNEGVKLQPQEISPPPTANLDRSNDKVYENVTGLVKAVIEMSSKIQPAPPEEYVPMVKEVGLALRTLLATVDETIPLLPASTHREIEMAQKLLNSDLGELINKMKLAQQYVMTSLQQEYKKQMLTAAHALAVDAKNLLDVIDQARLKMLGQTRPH

[12] = system: Fibrinogen (Alexa647-labelled); assay: fibrinogen binders on compound microarrays, profiling panel, artefact control for SMM control-protein annotation, biochemical, small-molecule microarray, 635/667 nm fluorescence (AID 1131); conditions: fibrinogen-A647 binding fluorescence, higher = more signal;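 note: z-score merges 667 nm fluorescence with per-spot signal-to-noise over triplicate slides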
[13] = target: Follistatin (Homo sapiens) (UniProt P19883); assay: follistatin binders on small-molecule microarrays, primary screen, biochemical, small-molecule microarray, 635/667 nm fluorescence (AID 1132); conditions: FST binding, 635 nm fluorescence, higher = more signal
Chain of Follistatin (Homo sapiens) (P19883 whole entry, looked up): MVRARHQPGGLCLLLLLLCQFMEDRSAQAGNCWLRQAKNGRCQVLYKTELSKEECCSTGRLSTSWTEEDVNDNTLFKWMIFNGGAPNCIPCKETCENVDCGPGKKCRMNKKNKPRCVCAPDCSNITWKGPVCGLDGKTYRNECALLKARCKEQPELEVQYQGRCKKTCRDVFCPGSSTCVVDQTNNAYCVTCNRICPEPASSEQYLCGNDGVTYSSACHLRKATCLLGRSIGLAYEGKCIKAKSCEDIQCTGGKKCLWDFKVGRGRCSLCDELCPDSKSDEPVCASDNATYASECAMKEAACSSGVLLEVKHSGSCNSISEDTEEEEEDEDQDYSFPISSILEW

[14] = target: Fibroblast growth factor 2 (Homo sapiens) (UniProt P09038); assay: FGF2 binders on small-molecule microarrays, primary screen, biochemical, small-molecule microarray, 635/667 nm fluorescence (AID 1133); conditions: small-molecule microarray binding, FGF2, fluorescence 635/667; higher = more signal
Chain of Fibroblast growth factor 2 (Homo sapiens) (P09038 whole entry, looked up): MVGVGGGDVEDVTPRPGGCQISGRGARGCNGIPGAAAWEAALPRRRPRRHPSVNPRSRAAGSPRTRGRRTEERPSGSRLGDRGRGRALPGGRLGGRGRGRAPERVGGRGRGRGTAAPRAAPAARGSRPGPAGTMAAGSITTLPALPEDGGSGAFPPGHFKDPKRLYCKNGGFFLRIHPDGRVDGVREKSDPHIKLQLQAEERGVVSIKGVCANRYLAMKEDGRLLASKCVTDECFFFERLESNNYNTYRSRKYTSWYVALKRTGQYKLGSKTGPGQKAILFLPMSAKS

[15] = mitochondrial membrane potential change in A549 cells, profiling panel, cell-based, JC-1 fluorescence, basal, 24 h, 100 nL (AID 1138); conditions: higher = more signal;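 note: A549 lung adenocarcinoma cells under basal conditions with no added stimulus; test concentration not given here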
Lefty1 = Lefty1 binders on small-molecule microarrays, primary screen, biochemical, small-molecule microarray, 635/667 nm fluorescence (AID 1139); conditions: small-molecule microarray binding, fluorescence 635/667; higher = more signal
[16] = system: wheat germ agglutinin (Triticum aestivum), Alexa647-labelled; assay: wheat germ agglutinin binders on compound microarrays, profiling panel, artefact control for SMM control-protein annotation, biochemical, small-molecule microarray, 635/667 nm fluorescence (AID 1140); conditions: WGA-A647 binding, 635 nm fluorescence, higher = more signal;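 note: score merges 667 nm feature emission with signal to noise over triplicate slides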
[17] = target: Luciferin 4-monooxygenase (Photinus pyralis) (UniProt P08659); assay: firefly luciferase enzyme inhibitors, primary screen, biochemical, luminescence, purified enzyme, 2006 set (AID 1141); conditions: SteadyGlo luminescence, 30 min, higher = more signal, called active from +8 up or from −8 down;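 note: cell-free assay with purified firefly luciferase at 100 ng per well in PBS; test concentration not given here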
Chain of Luciferin 4-monooxygenase (Photinus pyralis) (P08659 whole entry, looked up): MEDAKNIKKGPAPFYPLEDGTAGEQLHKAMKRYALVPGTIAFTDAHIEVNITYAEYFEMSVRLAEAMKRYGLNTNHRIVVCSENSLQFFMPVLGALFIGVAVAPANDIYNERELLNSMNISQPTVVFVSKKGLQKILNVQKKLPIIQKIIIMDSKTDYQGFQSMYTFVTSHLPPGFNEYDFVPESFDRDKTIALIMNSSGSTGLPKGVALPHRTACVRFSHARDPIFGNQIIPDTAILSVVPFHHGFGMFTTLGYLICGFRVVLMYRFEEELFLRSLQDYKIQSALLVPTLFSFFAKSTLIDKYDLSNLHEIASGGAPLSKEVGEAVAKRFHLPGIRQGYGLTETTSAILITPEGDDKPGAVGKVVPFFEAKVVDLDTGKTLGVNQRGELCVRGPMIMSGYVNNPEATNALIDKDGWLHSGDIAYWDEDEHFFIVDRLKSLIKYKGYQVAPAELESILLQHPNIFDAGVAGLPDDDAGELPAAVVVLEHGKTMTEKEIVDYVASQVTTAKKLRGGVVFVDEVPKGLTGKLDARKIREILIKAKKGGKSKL

| SMILES | composite z-score (Albumin (Bos taurus)) | composite Z-score [1] | composite z-score [2] | composite z-score [3] | composite z-score [4] | composite z-score [5] | composite z-score [6] | composite z-score (Sam68 (KHDRBS1)) | composite z-score [7] | composite z-score [8] | composite z-score [9] | composite z-score [10] | composite z-score [11] | composite z-score [12] | composite z-score [13] | composite z-score [14] | z-score [15] | composite z-score (Lefty1) | composite z-score [16] | z-score [17] |
| --- | --- | --- | --- | --- | --- | --- | --- | --- | --- | --- | --- | --- | --- | --- | --- | --- | --- | --- | --- | --- |
| CCOC(=O)NN=C1C[C@@H](O)[C@@H](O)[C@@H]2[C@@H]3C(=O)N(CC)C(=O)[C@@H]3CC[C@H]12 | 0.541 | -0.415 (inactive) | -0.0879 | -0.126 | 0.448 | 0.0053 | -0.0396 | -0.221 | 0.202 | 0.173 | 0.241 | -0.351 | 0.105 | 0.569 | -0.408 | 0.0278 | -0.00768 | 0.0358 | 0.195 | -0.557 (inactive) |
| C[C@H]1CC[C@@H](C(=O)O)N[C@@H]1c1cccc(N2CCCC2=O)c1 | -0.0315 | -0.38 (inactive) | -0.173 | -0.14 | -0.192 | -0.101 | -0.127 | 0.0706 | 0.456 | 0.116 | -0.0817 | 0.675 | -0.0555 | 0.25 | 0.412 | 0.229 | 1.21 | 0.132 | -0.368 | -1.21 (inactive) |
| CC1(C)O[C@H]2OC([C@H](O)CON3C(=O)c4ccccc4C3=O)[C@H](O)[C@H]2O1 (stereo not given in full) | 0.107 | -0.282 (inactive) | -0.135 | 0.117 | 0.341 | -0.378 | -0.0948 | 0.29 | 0.0988 | -0.371 | 0.547 | -0.103 | 0.433 | 0.12 | 0.0275 | 0.495 | -0.487 | 0.291 | 0.561 | -0.317 (inactive) |
| CC(C)=NO[C@@H](C)c1cn([C@H](CO)Cc2ccccc2)nn1 | 0.015 | 0.374 (inactive) | 0.145 | -0.0375 | 0.138 | 0.398 | 0.224 | 0.863 | 0.655 | 0.65 | 0.554 | 0.598 | -0.17 | 0.17 | 0.238 | 0.239 | -0.0312 | 0.542 | 0.237 | -2 (inactive) |
| COCC#Cc1ccc([C@@H]2N[C@H](C(=O)O)CC[C@H]2C)cc1 | -0.202 | -0.165 (inactive) | -0.0605 | -0.144 | -0.148 | -0.336 | -0.384 | -0.377 | 0.305 | -0.691 | -1.01 | 0.307 | 0.547 | -0.426 | 0.273 | -0.0471 | 2.23 | 0.0859 | -0.389 | -1.77 (inactive) |
| CO[C@H]1COC(=O)CCC[C@H](C)[C@H](OC)COC(=O)CC=C[C@@H]1C | -0.235 | -0.348 (inactive) | -0.189 | -0.118 | -0.515 | -1.17 | -0.219 | -0.219 | 1.15 | -0.362 | 1.03 | -0.676 | -0.0022 | -1.52 | 1.1 | 1.13 | -0.904 | 0.987 | -0.0108 | -0.981 (inactive) |
| CC(C)CON=C1C[C@@H](O)[C@@H](O)[C@@H]2[C@@H]3C(=O)N(c4ccc(F)cc4F)C(=O)[C@@H]3CC[C@@H]12 | 0.238 | -0.0578 (inactive) | -0.095 | -0.0896 | 0.0617 | -0.146 | 0.135 | 0.693 | 0.243 | 0.72 | 0.663 | 0.105 | 0.156 | 0.699 | 0.585 | 0.508 | -0.99 | 0.617 | -0.0433 | 0.831 (inactive) |
| COc1ccc(COC(=O)NN=C2C[C@@H](O)[C@@H](O)[C@@H]3[C@@H]4C(=O)N([C@@H](C)c5ccccc5)C(=O)[C@@H]4CC[C@@H]23)cc1 | 0.274 | -0.228 (inactive) | -0.0697 | 0.0318 | 0.171 | -0.211 | 0.131 | -0.196 | 0.448 | 0.162 | -0.253 | 0.661 | -0.313 | 0.373 | 0.244 | 0.272 | -0.304 | 0.244 | 0.242 | 0.447 (inactive) |
| C#CCCCON=C1C[C@@H](O)[C@@H](O)[C@@H]2[C@@H]3C(=O)N(C[C@@H]4CCCO4)C(=O)[C@@H]3CC[C@H]12 | 0.541 | 1.11 (inactive) | -0.0662 | -0.115 | 0.239 | 0.335 | 0.142 | 0.63 | 0.249 | 0.732 | 0.185 | 0.508 | 0.235 | 0.509 | 0.669 | 0.103 | -0.544 | 0.388 | 0.0691 | 0.451 (inactive) |
| C[C@@H](c1ccccc1)N1C(=O)[C@H]2[C@H]3[C@H](O)[C@H](O)CC(=NNC(=O)OCc4ccccc4)[C@@H]3CC[C@H]2C1=O | 0.517 | 0.581 (inactive) | -0.0647 | -0.148 | -0.191 | -0.231 | -0.723 | 0.723 | 1.45 | -0.569 | -0.23 | -1.01 | 0.37 | -0.864 | 1.43 | 1.66 | -0.383 | 1.39 | -0.212 | 0.574 (inactive) |
| CON=C(C)CCC(=O)OC[C@H]1O[C@H](C#Cc2ccccc2)C=C[C@@H]1Oc1ccc(C)cc1 | 0.468 | -0.054 (inactive) | -0.0111 | -0.0751 | 0.263 | 0.661 | 0.232 | 0.626 | 0.479 | 0.491 | 0.377 | 0.54 | 0.122 | 0.354 | 0.398 | 0.344 | -0.656 | 0.569 | 0.279 | -3.61 (inactive) |
| COc1ccc(OC[C@@H](CO)OC)cc1 | -0.151 | 0.675 (inactive) | -0.0865 | -0.118 | -0.148 | -0.206 | -0.295 | 0.14 | 0.175 | 0.0261 | 0.324 | 0.0896 | 0.172 | 0.227 | 0.649 | 0.205 | 0.754 | 0.356 | -0.254 | -0.531 (inactive) |
| CCOC(=O)CCN1C(=O)[C@H]2[C@@H]3C(=CC[C@H]2C1=O)C(=O)[C@H]1O[C@H]1[C@H]3O | 0.375 | -0.342 (inactive) | -0.313 | -0.146 | 0.534 | -0.774 | 0.0946 | -0.728 | -0.23 | -0.666 | -0.705 | -0.307 | -0.336 | -0.476 | -1.02 | -0.858 | 0.736 | -0.762 | 0.243 | -1.04 (inactive) |
| CCOC(=O)CCN1C(=O)[C@H]2[C@H]3[C@H](O)[C@H](O)CC(=NO[C@@H]4O[C@H](CO)[C@@H](O)[C@H](O)[C@H]4O)[C@@H]3CC[C@H]2C1=O | 0.83 | 0.397 (inactive) | 0.207 | -0.0698 | 0.381 | 0.279 | -0.0046 | 1.3 | 1.04 | 0.322 | 0.818 | 1.12 | 0.118 | 0.854 | 1.22 | 1.22 | -0.102 | 1.4 | 0.829 | -0.115 (inactive) |
| CON=C(C)CCN1CCc2nc(-c3ccccc3)c(-c3ccccc3)cc2C1 | 0.633 | 0.837 (inactive) | -0.132 | -0.0829 | -0.153 | -0.556 | 0.0881 | -0.303 | 0.258 | 1.13 | -0.634 | -0.545 | -0.414 | 0.838 | 0.944 | 0.344 | 2.9 | 0.686 | 0.801 | 0.326 (inactive) |
| CC(CCN1CCCCc2nc(C)c(C)cc21)=NOC[C@@H](O)[C@H]1O[C@@H]2OC(C)(C)O[C@@H]2[C@H]1O | 0.814 | -0.379 (inactive) | -0.0363 | -0.166 | -0.378 | -0.461 | -0.258 | 0.0948 | 1.16 | -0.0142 | 3.04 | -0.491 | -0.319 | 1.01 | 0.416 | 0.937 | -0.584 | 1 | -0.163 | 0.766 (inactive) |
